Shown are actives, neighbours in structure and some others; about 0.52% of the full set was active somewhere.
Sa growth inh: blocks Staphylococcus aureus growth. S. aureus RN4220 growth, OD600, 20 h, 42 °C; active compounds read low. relative growth, % (no concentration beside the values). actives 0.53% (n = 170,000). AID 720641;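 active means relative growth at most 50% at the other temperature and 20+ points below 30 °C, or under 10% at both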
Sa helicase inh: blocks Staphylococcus aureus DNA helicase. purified S. aureus helicase, fluorescence unwinding assay. inhibition, % (test concentration not listed). actives 0.05% (n = 120,000). AID 485395; in the data active means inhibition above about 25%, passing the limit was not always enough
Of the large screens only hits and unclear results are named; the others gave an inactive call; ! = repeats disagree.

CCCCN(CC)S(=O)(=O)c1ccc(C(=O)Nc2nnc(COC)o2)cc1	Sa growth inh -0.5
COc1ccc(C(=O)Cn2nc(CNc3ccc(Br)cc3)[n+]3c2CCCCC3)cc1	Sa growth inh 1.4
Cc1cc(C)c2c(CC(=O)NC3CC(C)(C)NC(C)(C)C3)coc2c1	none
CCCS(=O)(=O)c1ncc(Cl)c(C(=O)N(Cc2ccccc2)Cc2ccco2)n1	Sa growth inh 1.2 (no result: Sa helicase inh)
Cc1cc2ccccn2c1C(=O)c1cccs1	none
COc1ccccc1C(=O)CSC1=NCCS1	none
CNc1ccc2cccc(O)c2n1	Sa growth inh 0.4
Cc1ccc(S(=O)(=O)CCC(=O)O)cc1	none
N#CC(C#N)=NNc1ccc2c(c1)OCCO2	Sa growth inh -0.1
COCCN1COc2c(cc(Cl)c3cccnc23)C1	Sa growth inh 0.9
O=C(NCCN1CCOCC1)Nc1c[nH]c2ccccc2c1=O	none
O=C(CSc1nccc(-c2cccs2)n1)c1cc(-c2ccccc2)no1	none (no result: Sa helicase inh)
CCOC(=O)c1cnc(SCC(=O)N2CCCCC2C)nc1N (stereo not drawn)	none
CCOC(=O)/C(C#N)=C1\C(=O)Nc2ccccc21	none
NC(=O)c1c(NC(=O)c2ccc3c(c2)OCCO3)sc2c1CCC2	none
O=C1c2ccccc2C(=O)c2c1oc1c3c(ccc21)OCN(C1CCCC1)C3	none
CCN(CC(=O)NCC12CC3CC(CC(C3)C1)C2)Cc1nc2ccccc2c(=O)[nH]1	none
CCc1cc2c(=O)n(-c3ccccc3)c(SCC(=O)c3cccs3)nc2s1	none
c1coc(-c2nnc3n2CCCCC3)c1	none
Oc1c(I)cc(Cl)c2cccnc12	Sa growth inh 1.3!
CCC(CC)n1c(COc2ccccc2Cl)nnc1SC(C)C#N (stereo not drawn)	none
CC(C)N(Cc1nc(-c2ccc(Cl)cc2)no1)C(=O)Cc1ccccc1	none
CC1=C(C(=O)N(C)C)C(c2ccc(Cl)cc2)NC(=O)N1 (stereo not drawn)	none
NC(=NCCCCCCN=C(N)/N=C(\N)Nc1ccc(Cl)cc1)/N=C(\N)Nc1ccc(Cl)cc1	Sa growth inh -0.8 (no result: Sa helicase inh)
CN(C)c1ccc(O)c2c1C[C@H]1C[C@H]3[C@H](N(C)C)C(=O)C(C(N)=O)=C(O)[C@@]3(O)C(=O)C1=C2O	Sa growth inh -0.4 (no result: Sa helicase inh)
Cc1cc(C(=O)CN(C)C2CCN(C)CC2)c(C)n1-c1c(C)n(C)n(-c2ccccc2)c1=O	none
O=C(CSc1nnnn1C1CCCC1)NC1CCCc2ccccc21 (stereo not drawn)	none
CS(=O)(=O)NCc1ccc2c(c1)OCO2	none
NC(=O)c1ccccc1NC(=O)Nc1ccccc1	none
CN1/C(=C\C(=O)CSCCO)C(C)(C)c2ccccc21	Sa growth inh -0.5
CCn1cc(CN(C)C(=S)Nc2sc3c(c2C(=O)OC)CCC(C)C3)c(C)n1 (stereo not drawn)	none
Cc1ccc(Nc2ssc(=O)c2Cl)cc1C	none
Cc1csc(C(C#N)C(=O)CSc2nc3ccccc3o2)n1 (stereo not drawn)	none
O=C(NCCC1=CCCCC1)c1cc2cc3ccc(Cl)cc3nc2o1	none
COc1cc(C)c(Cc2cnc(N)nc2N)cc1OC	Sa growth inh -0.2 (no result: Sa helicase inh)
CC1=CC(=O)c2ccccc2C1=O	none (no result: Sa helicase inh)
N#Cc1ccc(Oc2ccccc2)nc1	none (no result: Sa helicase inh)
c1cncc(Oc2ncnc3sc4c(c23)CCCC4)c1	none (no result: Sa growth inh)
CC1(C)[C@H](C(=O)O)N2C(=O)C[C@H]2S1(=O)=O	none (no result: Sa helicase inh)
CCC(c1nnc(SCC(=O)N2CCOCC2)o1)N(C)C (stereo not drawn)	none
O=C(O)C1COc2ccccc2C1 (stereo not drawn)	none
CCOc1ccc(-c2nc(CNCCN3CCOCC3)cs2)cc1OC	none
Clc1ccccc1C(c1ccccc1)(c1ccccc1)n1ccnc1	Sa growth inh 0.2 (no result: Sa helicase inh)
Oc1c(Cl)cc(Cl)cc1C(O)(C(F)(F)F)C(F)(F)F	Sa growth inh 7.3
Cc1nc(NC(=O)C2CC2c2ccc(C(C)(C)C)cc2)sc1C(=O)N(C)C (stereo not drawn)	none
CCOC(=O)c1c(-c2ccccc2)oc2ccc(OC)cc12	none (no result: Sa growth inh)
CSc1nc(C)c(C)c(=O)[nH]1	none
Cc1nn(CC(=O)c2ccc(Br)cc2)c(N)[n+]1C	none (no result: Sa growth inh)
c1ccc2cc3c(Nc4ccc(N5CCOCC5)cc4)ccnc3cc2c1	none
COc1ccc(/C=C2\CCCC3=C2Nc2ncnn2C3c2ccc(OC)cc2)cc1 (stereo not drawn)	none
CS(=O)(=O)c1ccccc1-c1nnc(NC(=O)c2ccc3c(c2)OCCO3)o1	none (no result: Sa helicase inh)
CCOC(=O)c1ccc(Nc2nc3nonc3nc2Nc2cccc(C)c2C)cc1	Sa growth inh -1.0 (no result: Sa helicase inh)
O=S(=O)(c1cc(Cl)ccc1Cl)N1CCCC1	Sa growth inh 49
CC(=O)NC(C(=O)NC1CC1)C(C)C (stereo not drawn)	none
CCN(c1ccccc1)S(=O)(=O)c1ccc(Cl)cc1	none
FC(F)Sc1ccc(N=C=S)cc1	Sa growth inh -0.8
COc1c(I)cc(Cl)c2cccnc12	none (no result: Sa helicase inh)
O=C(O)c1cn(C2CC2)c2cc(N3CCN(C(=S)S)CC3)c(F)cc2c1=O	Sa growth inh -0.9
NC(=O)N/N=C/c1cn(-c2ccccc2)nc1-c1ccccc1	none
CCn1c(=O)cc(Nc2ccc(C)c(C)c2)[nH]c1=O	Sa growth inh 2.4
O=C(/C=C/c1ccc2c(c1)OCO2)N1CCN(S(=O)(=O)/C=C/c2ccccc2)CC1	none (no result: Sa growth inh)
Cc1nc(-c2ccc(C(=O)N3CCCCC3)cc2)cs1	none
Cn1c(=O)[nH]c(=O)c2[nH]c(CN3CCOCC3)nc21	none
N=C1/C(=C\c2ccc(-c3cccc(C(=O)O)c3)o2)C(=O)N=C2SC(N3CCCCC3)=NN12	none
N#CSc1c(Cl)nc2sccn12	Sa growth inh 1.8
CCC(C)S(=O)(=O)c1oc(-c2cccs2)nc1S(=O)(=O)c1ccccc1 (stereo not drawn)	Sa growth inh 3.7 (no result: Sa helicase inh)
CCNC(=O)CC1C(=O)N(c2ccccc2)C(=O)N1Cc1ccc(C)cc1 (stereo not drawn)	none
CC1=C(C(=O)OC2CCCC2C)C(c2ccc(Cl)cc2)NC(=O)N1 (stereo not drawn)	Sa growth inh 28
NS(=O)(=O)c1ccc(NC(=O)c2cn(-c3ccccc3)nc2-c2cccs2)cc1	none
Cn1c(=O)c2[nH]c(N3CCCC3)nc2n(C)c1=O	none
Cc1ccc(C(=O)O)cc1-n1c(C)ccc1C	none
Cc1cc(=O)[nH]c(SCC(=O)Nc2ccc(N3CCCC3)cc2)c1C#N	none
C=C1c2c(Cl)ccc(O)c2C(O)=C2C(=O)[C@]3(O)C(O)=C(C(N)=O)C(=O)[C@@H](N(C)C)[C@@H]3[C@@H](O)[C@H]12	Sa growth inh -0.9 (no result: Sa helicase inh)
CCC(=O)NC(c1ccco1)c1cc(Cl)c2cccnc2c1O (stereo not drawn)	none
Cc1ccc(NC(=O)c2cccc(S(C)(=O)=O)c2)cc1	none
COc1ccc(OC)c(NC(=O)c2ccc(N3C(=O)CCC3=O)cc2)c1	none
N#C/C(=N/Nc1ccc2c(c1)OCO2)C(=O)N1CCCC1	none
Brc1ccccc1-c1nc2ccccc2c2nc3ccccc3n12	none
N=c1n(CCN2CCCCC2)c2ccccc2n1CC(O)COc1ccc(Cl)cc1Cl (stereo not drawn)	Sa growth inh 0.3 (no result: Sa helicase inh)
Cc1ccc2oc(=O)c3cc(C(=O)NCCCN4CCN(C)CC4)sc3c2c1	none
Cc1cc(C)nc(NS(=O)(=O)c2ccc(NS(=O)(=O)CC34CCC(CC3=O)C4(C)C)cc2)n1 (stereo not drawn)	none
Nc1nc(SC#CC(F)(F)F)ns1	Sa growth inh -0.6
Cc1cc(NS(=O)(=O)c2ccc(NS(=O)(=O)CC34CCC(CC3=O)C4(C)C)cc2)no1 (stereo not drawn)	Sa growth inh 49
O=C(O)c1cn(-c2ccc(F)cc2)c2cc(N3CCNCC3)c(F)cc2c1=O	Sa growth inh -0.9 (no result: Sa helicase inh)
Cc1ccc(/C=C2\CCCC3=C2Nc2nnnn2C3c2ccc(C)cc2)cc1 (stereo not drawn)	Sa growth inh 0.7
